Measured values published in the supplement of paper PMC7866885, “A novel bicyclic 2,4-diaminopyrimidine inhibitor of Streptococcus suis dihydrofolate reductase” (PeerJ, 2021).
± gives the standard deviation.

The molecules below were run on Streptococcus suis HE06 (assay: percent growth relative to DMSO control; higher = less growth inhibition). Conditions: 10 µM; incubation time 18 h.
Description: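 CLSI broth microdilution: 5x10^4 CFU of Streptococcus suis (strain P1/7 or HE06) incubated with 10 µM Pathogen Box compound in cation-adjusted Mueller Hinton broth, 37 °C, 5% CO2, 18 h. Growth read as OD600 and expressed as percent of the DMSO-treated control (100%); mean ± SD of three independent experiments.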
For `O=C(C1CCCCC1)N1CC(=O)N2CCc3ccccc3C2C1` (centres undefined), the percent growth was 79.3 ± 24%. In the case of `CC[C@H](CO)NCCN[C@H](CC)CO`, the percent growth is reported as 88.7 ± 6.4%. `CCc1ccc([C@@H]2C[C@H](C(F)(F)F)n3ncc(C(=O)NCc4ccc(OC)cc4)c3N2)cc1` gave a percent growth of 92.3 ± 12%. In the case of `CCOc1ccc2cc(-c3nn(CC4CCN(C)CC4)c4ncnc(N)c34)ccc2c1`, the percent growth is reported as 97 ± 13%. Work on `CC(=O)Nc1ccc(NC(=O)c2cc(-c3cc(Cl)ccc3O)[nH]n2)cc1` yielded a percent growth of 96.5 ± 11%. In the case of `CC(C)(C)C(=O)N(CCCCCCN1C[C@H](O)[C@@H](O)[C@H](O)[C@H]1CO)C1CCCCCC1`, the percent growth is reported as 122 ± 27%. `Cc1cc(C)nc(-n2nc(C)cc2Nc2ccccc2)n1` showed a percent growth of 0.964 ± 1.7%. `CN1CCN(S(=O)(=O)c2ccc(-c3ccc4c(Nc5ncc(Cl)cn5)ccnc4c3)cc2)CC1` gave a percent growth of 92.2 ± 8.5%. `O=S(=O)(c1ccc(Cl)cc1)N1CCN(C(=S)NCc2ccco2)CC1` gave a percent growth of 93.7 ± 22%. `Cc1cc(Nc2ccncc2)n2nc(C)c(-c3ccccc3Cl)c2n1` gave a percent growth of 73.9 ± 22%. For `O=C(NC1CC1)c1ccc(CSCc2ccccc2Cl)o1`, the percent growth was 83.2 ± 21%. `O=C(Nc1ccccc1)c1ccc(-c2cc3ccncc3cc2OC2CCNCC2)s1` was tested, and the percent growth was 85.8 ± 20%. `CS(=O)(=O)c1cccc(-c2cnc3[nH]cc(-c4ccc(CCC(=O)O)cc4)c3c2)c1` showed a percent growth of 68.7 ± 5.5%. For `COCC(C)NC(=O)CSc1ncnc2sc(-c3ccccc3)cc12` (centres undefined), the percent growth was 95.4 ± 33%. In the case of `CN1CCN(c2nccc3nc(-c4ccc(F)c(F)c4)[nH]c23)CC1`, the percent growth is reported as 82.2 ± 21%. For `CCCn1nnc(NC(=O)COc2ccc(C3CCCCC3)cc2)n1`, the percent growth was 115.2 ± 1%. `O=C(NC1CCN(c2ccnc3ccccc23)C1)c1cccc(C(F)(F)F)c1` (centres undefined) was tested, and the percent growth was 106 ± 30%. In the case of `c1ccc(Oc2ccc(-c3cncc(-c4ccc5[nH]ccc5c4)n3)cc2)cc1`, the percent growth is reported as 109 ± 24%. With `O=[N+]([O-])c1cn2c(n1)OC[C@@H](OCc1ccc(OC(F)(F)F)cc1)C2` the percent growth was 110 ± 13%. `CC1=Nc2ccc(Cl)cc2C(O)(c2ccc(C)cc2)N1CCN1CCCCC1` (centres undefined) was tested, and the percent growth was 98.9 ± 32%. Work on `O=C(NC1CC1)c1ccc(N2CCOc3ccc(Cl)cc32)s1` yielded a percent growth of 73.8 ± 20%. In the case of `CC(C)(C)n1nc(Cc2cccc3ccccc23)c2c(N)ncnc21`, the percent growth is reported as 90.1 ± 3.1%. Work on `COc1ccc2nc(C)cc(OCC(=O)NCc3ccccc3)c2c1` yielded a percent growth of 91.7 ± 11%. Molecule `O=C(c1cc2ccccc2o1)N1CCN(Cc2ccc3c(c2)OCO3)CC1` has a percent growth of 84.6 ± 20%. Work on `O=C(Nc1ccccc1-c1nc2c(C(=O)O)cccc2o1)c1ccccc1` yielded a percent growth of 68.4 ± 14%. Molecule `O=C(NCCc1ccn(-c2ccccc2)n1)C1CCCCC1` has a percent growth of 97.3 ± 2.1%. In the case of `CCN(CC)CCCCCCNc1cc(OC)cc2c(C)ccnc12`, the percent growth is reported as 81.6 ± 14%. In the case of `c1cncc(NCc2ccc(-c3cc4ccncc4cc3OC3CCNCC3)s2)c1`, the percent growth is reported as 100 ± 18%. `O=C(Nc1nnc(-c2ccc(Cl)s2)o1)c1ccc(Cl)s1` showed a percent growth of 1.06 ± 1.1%. Work on `CC(=O)N1CCc2cc3nc(C)cc(C)c3cc21` yielded a percent growth of 88.4 ± 9.8%. In the case of `O=C(C1CCN(c2nnc(-n3cccc3)s2)CC1)N1CCC(Cc2ccccc2)CC1`, the percent growth is reported as 120 ± 18%. With `CNC(=O)C1Cc2c([nH]c3cc(Cl)ccc23)C2(CCN(CCc3ccccc3)CC2)N1` (centres undefined) the percent growth was 95.5 ± 23%. `Cc1cccnc1NC(=O)c1cccc(OCc2c(C)noc2C)c1` was tested, and the percent growth was 81.4 ± 11%. With `Clc1ccc(Cl)c(CO[C@H]2CCCC[C@@H]2n2ccnc2)c1` the percent growth was 26.2 ± 40%. `Cc1ccc(S(=O)(=O)N2CCN(C(=O)c3cc(-c4ccccc4)[nH]n3)CC2)cc1` was tested, and the percent growth was 118 ± 39%. `CNC(=O)CNc1nc(-c2ccccn2)nc2scc(-c3ccccc3)c12` was tested, and the percent growth was 87.1 ± 13%. With `O=C(COc1cccc(F)c1)Nc1nc(-c2ccccn2)cs1` the percent growth was -0.0745 ± 0.086%. Work on `Nc1ncc(Br)cc1-c1nc2cc(Cl)cnc2[nH]1` yielded a percent growth of 92.2 ± 8.1%. In the case of `Cc1ccc(-c2nc(CN(Cc3ccccn3)C(C)C)cs2)o1`, the percent growth is reported as 25.7 ± 44%.
